Bioassay records as filed in PubChem.
L3MBTL1 block: blocks human L3MBTL1. Potency, µM (doses to about 57.1 µM), without a hit: top-dose activity, negative = inhibition, hits mostly inhibitors. AlphaScreen L3MBTL1–H3K9me1 peptide binding. Q9Y468. actives 0.66% (n = 230,000). AID 485360; further: potency means the concentration at half of the fitted maximal effect; on the % scale 0 is the no-effect control and ±100 the full control effect; nearly all actives have a fitted effect of over 60% in size
Target sequence (Q9Y468 whole entry, looked up): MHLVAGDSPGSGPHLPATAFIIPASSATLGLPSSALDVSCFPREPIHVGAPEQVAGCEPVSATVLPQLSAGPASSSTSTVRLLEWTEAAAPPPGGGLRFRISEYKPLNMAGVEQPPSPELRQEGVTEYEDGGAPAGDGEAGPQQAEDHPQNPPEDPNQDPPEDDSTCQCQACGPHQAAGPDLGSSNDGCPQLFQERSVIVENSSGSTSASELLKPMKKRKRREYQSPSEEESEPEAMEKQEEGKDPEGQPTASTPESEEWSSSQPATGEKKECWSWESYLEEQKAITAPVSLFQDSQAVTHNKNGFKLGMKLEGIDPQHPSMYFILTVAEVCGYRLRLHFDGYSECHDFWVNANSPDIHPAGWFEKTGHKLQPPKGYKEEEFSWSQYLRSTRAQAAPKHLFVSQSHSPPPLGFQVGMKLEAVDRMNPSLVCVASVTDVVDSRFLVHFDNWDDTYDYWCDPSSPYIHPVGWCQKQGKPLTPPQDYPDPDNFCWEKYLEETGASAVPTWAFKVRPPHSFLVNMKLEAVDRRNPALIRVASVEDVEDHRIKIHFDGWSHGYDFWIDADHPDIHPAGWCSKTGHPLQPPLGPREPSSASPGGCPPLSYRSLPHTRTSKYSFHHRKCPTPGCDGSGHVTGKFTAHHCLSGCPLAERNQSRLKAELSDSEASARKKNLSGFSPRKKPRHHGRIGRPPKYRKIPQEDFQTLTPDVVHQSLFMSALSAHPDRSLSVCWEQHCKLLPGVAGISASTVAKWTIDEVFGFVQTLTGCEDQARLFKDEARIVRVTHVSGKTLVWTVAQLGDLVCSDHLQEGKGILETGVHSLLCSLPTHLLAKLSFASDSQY
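L3MBTL1 (50 nM) pre-complexed 30 min with biotinylated H3(1-15)K9me1 peptide (75 nM), then compounds added for 30 min at room temperature; AlphaScreen streptavidin donor/nickel chelate acceptor beads (10 ug/mL final) read after 30 min dark incubation.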
HP1b chromo inh: HP1-beta chromodomain-methylated histone interaction inhibition | P83916 | AlphaScreen HP1-beta / biotin-H3K9me3 peptide binding | Potency, µM (highest dose often 114 µM), inactives show at the top dose activity change, negative = inhibition, hits mostly inhibitors | actives 0.56% (n = 390,000); further: potency means the concentration at half of the fitted maximal effect; nearly all actives have a fitted effect of over 70% in size
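AlphaScreen: HP1-beta (50 nM) preformed 30 min with biotin-H3(1-18)K9me3 peptide (50 nM) in PBS pH 7.4, 0.01% Tween-20. Compound added for 30 min at RT, then streptavidin donor/nickel chelate acceptor beads (10 ug/mL) for 30 min.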
BAZ2B block: inhibitors of human BAZ2B bromodomain; actives 4.4% (n = 360,000); AlphaScreen BAZ2B-H3K14Ac peptide displacement; Potency, µM (highest dose often 114 µM), without a hit: top-dose activity change, negative = inhibition, hits mostly inhibitors; Q9UIF8; further: potency means the concentration at half of the fitted maximal effect; on the % scale 0 is the no-effect control and ±100 the full control effect; nearly all actives have a fitted effect of over 60% in size
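AlphaScreen displacement: compounds (up to 110uM) incubated 30 min at room temperature with a preformed 50 nM BAZ2B/50 nM biotinylated H3K14Ac peptide complex in PBS pH 7.4 with Tween-20. Donor and acceptor beads at 10 ug/mL final added, 20 min light-protected before reading.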
JMJD2A Tudor: inhibitors of human JMJD2A Tudor domain | AlphaScreen JMJD2A-Tudor / H3K4me3 peptide binding | Potency, µM (doses to about 114 µM), for the others: top-dose activity change, negative = inhibition, most hits filed as inhibitors | actives 4.4% (n = 390,000); further: potency means the concentration at half of the fitted maximal effect; on the % scale 0 is the no-effect control and ±100 the full control effect; nearly all actives have a fitted effect of over 50% in size
G9a block: inhibitors of human histone lysine methyltransferase G9a. Potency, µM (doses to about 102 µM), without a hit: top-dose activity, negative = inhibition, hits mostly inhibitors. G9a H3K9 monomethylation, AlphaScreen, 2 h. actives 8.8% (n = 350,000). Q96KQ7. AID 504332; further: potency means the concentration at half of the fitted maximal effect; on the % scale 0 is the no-effect control and ±100 the full control effect; nearly all actives have a fitted effect of over 75% in size
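Signal arises when biotinylated H3K9 peptide, once monomethylated, bridges streptavidin donor and antibody-captured acceptor beads. Enzyme at 20 nM was preincubated 15 min with test compounds; peptide 500 nM and SAM 20 uM then reacted for 2 h.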
PI5P4K alpha inh: blocks human PI5P4K alpha kinase activity. max response, %. P48426. actives 1.2% (n = 330,000). PI5P4Kalpha enzyme, ADP-Glo luminescence, 60 min; hits give low values; active means max response of -50% or lower; inconclusive means between -30% and -50%; inactive means -30% or higher; further: value at the top dose of about 77 µM; on the % scale 0 is the no-effect control and ±100 the full control effect
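Compounds were pin-transferred onto PI5P4Kalpha and substrate in HEPES pH 7.4 buffer with EGTA, CHAPS and 5% DMSO. ATP (5 microM final) started the reaction, which ran 60 minutes at room temperature before ADP-Glo detection.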
* hit, by the source's call; ? = inconclusive; . = not tested or not shown; [ ] = another dose, or the depositor's remark. In the library only some 11% were active in any assay of this set; here they are far more common. Unless noted, the call rests on the fitted dose curve; in most records, active means well fitted inhibition curve with a large enough effect; inconclusive means small, poorly fitted or top-dose-only effect; inactive means no such curve, though single readings can be large or run the other way.

SMILES | L3MBTL1 block | HP1b chromo inh | BAZ2B block | JMJD2A Tudor | G9a block | PI5P4K alpha inh
CC(C)NCCOCCOc1ccccc1F | . | ? | 50µM* | 1.8µM* | 4.5µM* | 3
Cc1oc(-c2ccc(Cl)cc2)cc1C(=O)NC1CCN(Cc2ccccc2)CC1 | -2% | 0% | -13% | -18% | -30% | 5
CSc1cccc(NC(=O)C2C3C=CC4(O3)C2C(=O)N(CCCN2CCOCC2)C4C(=O)NC2CCCCC2)c1 (centres undefined) | . | -9% | -21% | -17% | 45µM* | -1
Cc1nnc(SCC(=O)Nc2ccc(Br)cc2)[nH]c1=O | . | 13% | -38% | -18% | -14%[59 µM] | .
COc1cc(C=NN2CCCCC2)cc(OC)c1OC | . | . | . | . | . | -1
COc1cccc(N2CCN(C(=O)c3cc4c(=O)n(Cc5ccco5)ccc4nc3C)CC2)c1 | . | 80% | ? | -35% | ? | .
CCOc1ccc(/C=N/n2cnnc2)cc1 | -8% | 6% | 5% | -14% | -31%[12.7 µM] | .
COc1ccc(N2CCN(C(c3ccco3)c3sc4nc(C)nn4c3O)CC2)cc1 (centres undefined) | -10% | 2% | ? | -25% | 45µM* | 3
O=C1CC(/C=C/c2ccco2)=Nc2ccccc2N1 | . | 17% | -12% | -29% | 45µM* | -73*
CN(C(=O)COC(=O)CSc1cc(Cl)ccc1Cl)c1c(N)n(Cc2ccccc2)c(=O)[nH]c1=O | -8% | 3% | 7% | -16% | 7.1µM* | 6
COC(=O)c1cc2c(ccn2-c2ccc(F)cc2)n1Cc1cccc(OC)c1 | -13% | 11% | -34% | ? | -4% | -3
COc1cccc(CSc2nc3ccccc3c3nc(CCn4c(C)nc5ccccc54)nn23)c1 | . | 29% | 1% | -18% | -28%[59 µM] | .
Nc1nc(-c2ccc3c(c2)CCC(=O)N3)cs1 | 6% | 26% | -18% | -12% | 45µM* | 3
COc1ccc(C2=Nn3c(nnc3-c3ccc(OC)c(OC)c3)SC2)c(OC)c1 | . | . | . | -36% | . | .
O=c1c2cc(N3CCOCC3)ccc2[nH]c(=S)n1Cc1ccccn1 | -15%[11.4 µM] | 40% | -35% | 28µM* | ? | .
Cc1ccn2c(=O)nc(SCC(=O)c3ccccc3)nc2c1 | ? | 25% | -29% | -32% | ? | -62*
CCC(C(=O)Nc1c(C)cccc1C)n1c(-c2ccc(-c3ccccc3)cc2)nc2ccccc21 (centres undefined) | . | . | . | . | . | -6
CNC(=O)c1ccccc1Nc1ccc(SC(F)F)cc1 | -1% | 18% | 14% | -7% | . | 11
Cc1cc(C)cc(NC(=O)CN2C(=O)CCc3cc(S(=O)(=O)N4CCCCC4)ccc32)c1 | . | 40% | -18% | -17% | 1%[59 µM] | .
Cc1ccc(NCCc2ccc(C)nc2)cc1 | . | -8% | -19% | -34% | 50µM* | 7
CCCCn1c(N)c(N(CC(C)C)C(=O)C2CC(=O)N(c3ccccc3C(C)CC)C2)c(=O)[nH]c1=O (centres undefined) | 9% | 43% | 9% | 4% | 79µM* | -2
Cc1nn(-c2ccccc2)c(=S)c2ccccc12 | -12% | 37% | ? | 7% | 13µM* | 3
C=CCN(c1ccc(C(=O)Nc2cccc(C)c2)cc1)S(C)(=O)=O | 11% | -11% | -3% | -15% | -8% | 2
Oc1cccc(/C=N/c2c(-c3ccco3)nc3ccccn23)c1 | ? | ? | 56µM* | ? | 50µM* | .
CCCc1sc(N2CCCC(C(N)=O)C2)nc1-c1ccccc1 (centres undefined) | -8% | ? | ? | 28µM* | -94% | -1
SMILES | L3MBTL1 block | HP1b chromo inh | BAZ2B block | JMJD2A Tudor | G9a block | PI5P4K alpha inh
O=C(NNS(=O)(=O)c1ccccc1[N+](=O)[O-])c1cccc([N+](=O)[O-])c1 | 3% | 41% | -6% | 10µM* | -21% | -3
COc1ccccc1NS(=O)(=O)c1cc(NC(=O)C2CCCC2)ccc1N1CCOCC1 | -8% | ? | -27% | ? | 8.9µM* | ?
CCC(CC)C(=O)Nc1ccc(C(=O)OCc2cc(=O)n3nc(C4CC4)sc3n2)cc1 | . | 10% | -14% | -5% | 27%[59 µM] | .
COc1ccc(N2CCN(C(=O)C(C)n3nc(C)c4sc5ccccc5c4c3=O)CC2)cc1 (centres undefined) | . | 3% | -21% | -34% | ? | .
CSc1ccc(N=Nc2c(C)[nH]n(C)c2=O)cc1 | ? | 45µM* | 18µM* | 25µM* | 11µM* | -2
Cc1ccc2c(c1)C(c1ccccc1)N(C(=O)COc1ccc(Cl)cc1Cl)CC(=O)N2 (centres undefined) | . | 15% | -17% | -21% | -9%[59 µM] | .
N#Cc1cccc(NC(=O)N2CC3(CCN(C(=O)c4ccco4)CC3)C2)c1 | . | . | . | . | 9%[12.7 µM] | .
OC(CN1CCN(Cc2ccc3c(c2)OCO3)CC1)c1c[nH]c2ccccc12 (centres undefined) | 2% | 2% | 0% | -25% | 16%[0.501 µM] | -3
COCCNC(=O)C(=O)NNC(=O)COc1ccc(OC)cc1 | 7% | 55% | -38% | -7% | 25µM* | 1
O=C(NCCc1ccccc1)c1nc(-c2ccc(Cl)cc2)n2c1CCCCC2 | . | -19% | 25µM* | 22µM* | 14µM* | .
Cc1ccc(/C=C2\SC(=S)N(CC3CCCO3)C2=O)o1 (centres undefined) | ? | 32µM* | 32µM* | 35µM* | 5.6µM* | ?
COc1cc2c(cc1OC)C(COc1ccc3c(C)cc(=O)oc3c1)N(C(=O)c1ccccc1C)CC2 (centres undefined) | . | 19% | -7% | -10% | 1%[59 µM] | .
CC(=O)N1CCc2cc(Br)cc(S(=O)(=O)N3CCN(c4cccc(C)c4)C(C)C3)c21 (centres undefined) | . | -3% | ? | ? | ? | .
COc1ccc(/C=C(\C#N)C(=O)NCCc2ccccc2)cc1OCc1ccccc1 | 36% | 42% | 42% | -7% | 1µM* | -7
COc1cccc(C2C(C(=O)c3cc4ccccc4o3)=C(O)C(=O)N2CCN2CCOCC2)c1 (centres undefined) | . | 7% | -13% | -24% | 45µM* | 4
CCn1c(NCc2ccccn2)nc2ccccc21 | -3% | 30% | 56µM* | -6% | 8.9µM* | 2
